Assay results: the supplement of paper PMC12024529

tested on: HEK293 WT BDD-FVIII-Gluc; assay: secreted FVIII-Gluc luciferase Z-score vs DMSO control; higher = more FVIII-Gluc secretion; details: 5 µM
Protocol: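 Natural plant-compound library (480 compounds, ST catalogue IDs) screened on HEK293 cells stably expressing WT BDD-FVIII-Gaussia luciferase fusion at 5 µM. Secreted Gluc activity in the medium is given as a Z-score relative to DMSO controls.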

| Compound | secreted FVIII-Gluc luciferase Z-score |
| --- | --- |
| COc1cc2c(c(OC)c1OC)-c1ccc(OC)c(=O)cc1C(NC(C)=O)CC2 (stereo not given) | -6.65 |
| COc1cccc2c1cc([N+](=O)[O-])c1c(C(=O)O)cc3c(c12)OCO3 | 0.158 |
| CN1CCc2cc3c(cc2[C@H]1[C@H]1OC(=O)c2c1ccc1c2OCO1)OCO3 | 0.159 |
| C=C[C@H]1CN2CCC1C[C@@H]2C(O)c1ccnc2ccccc12 (stereo not given in full) | 0.484 |
| NCC(O)c1cccc(O)c1 (stereo not given) | 0.434 |
| CC[C@@H](CO)NC(=O)[C@@H]1C=C2c3cccc4[nH]cc(c34)C[C@H]2N(C)C1 | 0.791 |
| CCC1CN2CCC1CC2C(O)c1ccnc2ccccc12 (stereo not given) | 0.33 |
| CCN1C[C@]2(C)CC[C@H](O)[C@@]34C5C[C@@H]6[C@@H](OC)C[C@@](O)(C5[C@H]6O)[C@@H](CC23)C14 (stereo not given in full) | 0.562 |
| O=CN1CCCCC1C1CC[C@H]2CCCCN2C1 (stereo not given in full) | 0.233 |
| CNC(=O)Oc1ccc2c(c1)C1(C)CCN(C)C1N2C (stereo not given) | 0.602 |
| CN(C)[C@@H]1C(=O)C(C(N)=O)=C(O)[C@@]2(O)C(=O)C3=C(O)c4c(O)cccc4[C@@](C)(O)[C@H]3C[C@@H]12 | 0.496 |
| COc1ccc2c(c1O)-c1c(OC)c(OC)cc3c1[C@H](C2)N(C)CC3 | 0.32 |
| CC(=O)OC1CC(OC2C(O)CC(OC3C(O)CC(OC4CCC5(C)C(CCC6C5CC(O)C5(C)C(C7=CC(=O)OC7)CCC65O)C4)OC3C)OC2C)OC(C)C1OC1OC(CO)C(O)C(O)C1O (stereo not given) | -4 |
| CCC1(O)C(=O)OCc2c1cc1n(c2=O)Cc2cc3ccccc3nc2-1 (stereo not given) | -3.23 |
| C/C=C1/C[C@@H](C)[C@](O)(CO)C(=O)OCC2=CCN3CC[C@@H](OC1=O)[C@@H]23 | -1.37 |
| OC[C@@H]1CCCN2CCCC[C@H]12 | -0.141 |
| COc1cc2c(cc1OC)-c1c(O)c(OC)cc3c1[C@H](C2)N(C)CC3 | 0.65 |
| C=C1C/C(=C/C)C(=O)O[C@@H]2CCN3CC=C(COC(=O)[C@]1(C)O)[C@H]23 | 0.649 |
| Cc1ccc2[nH]c(CCN)cc2c1 | 1.37 |
| CCN1C[C@@]2(COC)C3[C@@H](OC)[C@H]4C1[C@@]3(C1C[C@@]3(O)[C@H](OC(=O)c5ccccc5)C1[C@]4(OC(C)=O)[C@@H](O)[C@@H]3OC)[C@@H](OC)C[C@H]2O (stereo not given in full) | -0.523 |

| Compound | secreted FVIII-Gluc luciferase Z-score |
| --- | --- |
| CN[C@@H](Cc1c[nH]c2ccccc12)C(=O)O | 0.0662 |
| CN1C[C@@H](CO)C=C2c3cccc4[nH]cc(c34)CC21 (stereo not given in full) | 0.731 |
| COc1ccc(CC2NCC(O)C2OC(C)=O)cc1 (stereo not given) | -4.62 |
| C[C@]12CC[C@H](O)C[C@H]1CC[C@@H]1[C@@H]2C[C@@H](O)[C@]2(C)[C@@H](C3=CC(=O)OC3)CC[C@]12O | -7.45 |
| CC1=CC(=O)C2=C(C)C[C@H](O)[C@H]3[C@H](C)C(=O)O[C@@H]3C12 (stereo not given in full) | -0.726 |
| CCN1CC2(COC(=O)c3ccccc3N3C(=O)CC(C)C3=O)CC[C@H](OC)[C@@]34C5C[C@@H]6[C@@H](OC)C[C@@](O)(C5[C@H]6OC)[C@](O)([C@@H](OC)C23)[C@@H]14.[O-][Cl+3]([O-])([O-])O (stereo not given in full) | 0.461 |
| CCC12CCCN3CCC4(c5ccc(OC)c(O)c5N(C(C)=O)C4CC1)C32 (stereo not given) | 0.655 |
| COc1ccc2c(c1)[nH]c1c(C)nccc12 | -2.87 |
| COc1ccc(CC2c3cc(OC)c(OC)cc3CCN2C)cc1OC (stereo not given) | -1.36 |
| CC(C)(C)[C@]1(O)C[C@@H]2OC(=O)C[C@@]23C(=O)O[C@@H]2OC(=O)[C@H](O)[C@]213 | -0.32 |
| CN1[C@@H]2CC[C@H]1CC(OC(=O)C(CO)c1ccccc1)C2 (stereo not given in full) | -0.395 |
| CN[C@H]1CCc2cc(OC)c(OC)c(OC)c2-c2ccc(OC)c(=O)cc21 | -3.62 |
| CCC1CN2CCc3cc(OC)c(OC)cc3[C@@H]2C[C@@H]1C[C@H]1NCCc2cc(OC)c(OC)cc21 (stereo not given in full) | -3.94 |
| CC1=C2C3OC(=O)C(C)C3CC[C@@]2(C)C=CC1=O (stereo not given in full) | 0.0932 |
| CCCN1C[C@H](CSC)C[C@@H]2c3cccc4[nH]cc(c34)C[C@H]21 | 0.385 |
| C[C@]1(C(=O)O)CCC[C@]2(C)c3cc(O)ccc3CC[C@@H]12 | -1.23 |
| OC1COC(NC2OCC(O)C(O)C2O)C(O)C1O (stereo not given) | 0.00225 |
| C[C@@H]1OC(=O)[C@H]2C[C@H]3CCCC[C@@H]3[C@@H](/C=C/[C@@H]3CCC[C@@H](C)N3C)[C@@H]12 | -0.126 |
| COc1cc2c(cc1O)CCNC2C (stereo not given) | 0.0191 |
| CN(C)[C@@H]1C(=O)C(C(N)=O)=C(O)[C@@]2(O)C(=O)C3=C(O)c4c(O)cccc4[C@@](C)(O)[C@H]3[C@H](O)[C@@H]12 | 0.919 |
